# Laboratory results taken from publication PMC7862700, “An all-to-all approach to the identification of sequence-specific readers for epigenetic DNA modifications on cytosine”.
# Columns and labels:
# Assay in all cases: DAPPL (digital affinity profiling via proximity ligation, sequencing); 10 mM Tris-HCl pH 7.5, 50 mM NaCl, 1 mM DTT, 4% glycerol, room temperature, 30 min; GST-TFs on glutathione beads, 16-mer random dsDNA library, 0.1% formaldehyde crosslink after washing; high values mean tight binding
# Conditions in all cases: protein: recombinant; tags: N-terminal GST; dsDNA, one strand shown
# FLI1 = target: T1, FLI1 (Homo sapiens, UniProt Q01543 1-452)
# T1 sequence: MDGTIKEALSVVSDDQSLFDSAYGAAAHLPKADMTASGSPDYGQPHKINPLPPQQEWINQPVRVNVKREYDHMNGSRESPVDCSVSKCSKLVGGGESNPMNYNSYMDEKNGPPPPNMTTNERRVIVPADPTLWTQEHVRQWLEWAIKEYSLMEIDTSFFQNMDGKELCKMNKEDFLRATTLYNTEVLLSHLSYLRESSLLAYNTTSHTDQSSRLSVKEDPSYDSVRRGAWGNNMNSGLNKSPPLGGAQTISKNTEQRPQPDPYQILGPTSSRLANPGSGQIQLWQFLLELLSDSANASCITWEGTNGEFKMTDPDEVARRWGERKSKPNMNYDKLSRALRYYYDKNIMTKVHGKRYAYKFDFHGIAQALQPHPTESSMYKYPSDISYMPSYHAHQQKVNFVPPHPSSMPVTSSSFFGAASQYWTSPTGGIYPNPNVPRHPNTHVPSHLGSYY
# How it was run: (§1)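 Human transcription factors fused to GST were expressed in yeast, captured on glutathione beads, given DNA barcodes and pooled with a GST-only negative control. Pools were incubated with 200 nmole of a 16-mer random double-stranded DNA library in Tris/NaCl/DTT/glycerol buffer at room temperature for 30 min. They were then washed, crosslinked with 0.1% formaldehyde, proximity-ligated (BsaI/T4 ligase, 1 h, 37 °C), PCR-amplified and sequenced on an Illumina NextSeq500. Binding signal is each 6-mer's read frequency for a factor divided by its frequency for the GST control.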
# ELK1 = target: T2, ELK1 (Homo sapiens, UniProt P19419 1-428)
# T2 sequence: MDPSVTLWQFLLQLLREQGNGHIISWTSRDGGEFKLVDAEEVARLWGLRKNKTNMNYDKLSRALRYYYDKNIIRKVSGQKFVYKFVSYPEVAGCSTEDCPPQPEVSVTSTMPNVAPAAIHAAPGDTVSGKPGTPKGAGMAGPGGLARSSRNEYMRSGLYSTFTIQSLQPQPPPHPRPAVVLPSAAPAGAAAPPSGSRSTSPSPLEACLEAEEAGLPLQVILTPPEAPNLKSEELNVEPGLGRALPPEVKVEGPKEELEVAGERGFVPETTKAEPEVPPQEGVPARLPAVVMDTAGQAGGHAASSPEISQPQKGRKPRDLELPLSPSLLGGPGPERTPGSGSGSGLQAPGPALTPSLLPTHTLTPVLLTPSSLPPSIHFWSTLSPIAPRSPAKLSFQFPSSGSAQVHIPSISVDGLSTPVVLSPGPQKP
# How it was run: as §1
# GABPA = target: T3, GABPA (Homo sapiens, UniProt Q06546 1-454)
# T3 sequence: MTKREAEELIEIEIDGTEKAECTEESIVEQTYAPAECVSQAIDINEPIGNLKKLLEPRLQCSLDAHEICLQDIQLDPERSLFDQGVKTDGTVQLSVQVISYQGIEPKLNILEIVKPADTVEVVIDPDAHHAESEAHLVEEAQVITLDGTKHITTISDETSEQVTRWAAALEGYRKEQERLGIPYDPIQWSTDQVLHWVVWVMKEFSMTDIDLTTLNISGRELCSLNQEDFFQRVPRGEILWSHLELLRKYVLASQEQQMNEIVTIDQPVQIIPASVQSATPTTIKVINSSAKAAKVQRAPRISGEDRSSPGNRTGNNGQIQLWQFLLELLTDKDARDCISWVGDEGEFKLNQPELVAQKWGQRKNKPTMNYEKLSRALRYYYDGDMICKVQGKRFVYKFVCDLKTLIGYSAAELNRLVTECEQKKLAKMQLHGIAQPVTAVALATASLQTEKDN
# How it was run: as §1
# ERG = target: T4, ERG (Homo sapiens, UniProt P11308 1-479)
# T4 sequence: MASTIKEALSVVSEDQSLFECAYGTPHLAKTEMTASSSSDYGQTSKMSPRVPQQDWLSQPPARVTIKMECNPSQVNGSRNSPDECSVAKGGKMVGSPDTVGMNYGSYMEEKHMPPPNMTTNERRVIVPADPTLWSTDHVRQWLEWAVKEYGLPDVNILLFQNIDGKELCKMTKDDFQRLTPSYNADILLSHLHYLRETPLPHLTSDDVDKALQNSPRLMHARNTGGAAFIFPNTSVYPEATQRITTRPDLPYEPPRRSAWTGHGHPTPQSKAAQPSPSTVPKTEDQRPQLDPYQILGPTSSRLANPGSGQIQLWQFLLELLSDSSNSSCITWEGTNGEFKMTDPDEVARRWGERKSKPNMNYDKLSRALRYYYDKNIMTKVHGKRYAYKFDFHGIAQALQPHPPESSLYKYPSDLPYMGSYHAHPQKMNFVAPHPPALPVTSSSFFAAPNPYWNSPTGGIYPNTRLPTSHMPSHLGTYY
# How it was run: as §1
# ELF1 = ELF1 (Homo sapiens, UniProt P32519 1-619)
# How it was run: as §1
# EHF = target: T5, EHF (Homo sapiens, UniProt Q9NZC4 1-300)
# T5 sequence: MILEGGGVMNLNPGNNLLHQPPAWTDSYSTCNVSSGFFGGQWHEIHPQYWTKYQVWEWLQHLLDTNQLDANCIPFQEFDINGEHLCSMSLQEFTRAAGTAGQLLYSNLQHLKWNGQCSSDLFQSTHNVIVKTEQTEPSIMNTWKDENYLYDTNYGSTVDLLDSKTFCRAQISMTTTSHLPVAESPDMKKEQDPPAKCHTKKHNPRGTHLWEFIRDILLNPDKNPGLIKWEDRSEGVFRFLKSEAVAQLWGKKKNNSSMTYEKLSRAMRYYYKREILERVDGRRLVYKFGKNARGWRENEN
# How it was run: as §1
# SPI1 = SPI1 (Homo sapiens, UniProt P17947 1-270)
# How it was run: as §1
# SPIB = SPIB (Homo sapiens, UniProt Q01892 1-262)
# How it was run: as §1
# ELK3 = target: T6, ELK3 (Homo sapiens, UniProt P41970 1-407)
# T6 sequence: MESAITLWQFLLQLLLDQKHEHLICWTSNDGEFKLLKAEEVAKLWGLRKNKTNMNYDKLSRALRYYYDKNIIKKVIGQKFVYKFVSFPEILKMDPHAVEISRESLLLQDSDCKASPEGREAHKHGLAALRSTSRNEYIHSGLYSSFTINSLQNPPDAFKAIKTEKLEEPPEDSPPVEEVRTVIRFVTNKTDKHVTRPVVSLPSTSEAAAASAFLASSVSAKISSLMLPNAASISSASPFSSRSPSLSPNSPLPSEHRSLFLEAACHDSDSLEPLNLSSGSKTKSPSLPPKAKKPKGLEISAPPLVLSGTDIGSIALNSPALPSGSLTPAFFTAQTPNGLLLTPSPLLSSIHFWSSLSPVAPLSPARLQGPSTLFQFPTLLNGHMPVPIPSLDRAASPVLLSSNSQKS
# How it was run: as §1
# Chain of SPIB (Q01892 whole entry): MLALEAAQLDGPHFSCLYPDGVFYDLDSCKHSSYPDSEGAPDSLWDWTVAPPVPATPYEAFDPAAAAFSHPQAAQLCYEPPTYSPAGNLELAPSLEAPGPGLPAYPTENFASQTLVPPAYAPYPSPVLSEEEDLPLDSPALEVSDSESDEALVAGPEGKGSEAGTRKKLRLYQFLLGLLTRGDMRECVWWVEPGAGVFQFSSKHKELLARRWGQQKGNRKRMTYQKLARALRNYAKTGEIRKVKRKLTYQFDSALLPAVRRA
# Chain of ELF1 (P32519 whole entry): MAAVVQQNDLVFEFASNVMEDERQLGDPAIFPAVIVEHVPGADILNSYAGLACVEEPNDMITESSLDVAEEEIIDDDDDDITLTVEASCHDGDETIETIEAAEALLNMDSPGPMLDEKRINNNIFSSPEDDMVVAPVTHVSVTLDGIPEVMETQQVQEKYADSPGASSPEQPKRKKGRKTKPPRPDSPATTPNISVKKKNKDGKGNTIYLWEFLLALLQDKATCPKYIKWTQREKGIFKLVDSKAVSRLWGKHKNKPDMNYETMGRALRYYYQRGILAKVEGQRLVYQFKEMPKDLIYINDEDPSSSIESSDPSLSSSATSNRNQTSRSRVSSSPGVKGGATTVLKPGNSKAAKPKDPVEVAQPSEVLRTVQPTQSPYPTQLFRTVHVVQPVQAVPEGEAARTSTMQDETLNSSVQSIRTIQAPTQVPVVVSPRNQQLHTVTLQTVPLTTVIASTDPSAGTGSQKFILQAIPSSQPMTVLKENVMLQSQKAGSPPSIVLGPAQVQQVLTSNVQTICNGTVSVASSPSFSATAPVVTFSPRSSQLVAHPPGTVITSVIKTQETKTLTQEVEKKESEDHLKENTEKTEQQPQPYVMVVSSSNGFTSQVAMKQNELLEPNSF
sequence,measurement,setting,value
TACATA,binding signal,FLI1,"1.18 fold enrichment (6-mer frequency, TF over GST control)"
same,binding signal,ELK1,"1.19 fold enrichment (6-mer frequency, TF over GST control)"
same,binding signal,GABPA,"1.22 fold enrichment (6-mer frequency, TF over GST control)"
same,binding signal,ERG,"1.24 fold enrichment (6-mer frequency, TF over GST control)"
same,binding signal,ELF1,"1.18 fold enrichment (6-mer frequency, TF over GST control)"
same,binding signal,EHF,"1.17 fold enrichment (6-mer frequency, TF over GST control)"
same,binding signal,SPI1,"1.15 fold enrichment (6-mer frequency, TF over GST control)"
same,binding signal,SPIB,"1.22 fold enrichment (6-mer frequency, TF over GST control)"
same,binding signal,ELK3,"1.19 fold enrichment (6-mer frequency, TF over GST control)"
